Screening data: PubChem, Broad Institute
aSyn 5UTR act = Activators working through SNCA 5'UTR binding (MLPCN); alpha-synuclein 5'UTR reporter, activators screen; activity score, % (tested at 7.5 µM), hits read low; 300,000 tested, 7.1% active; in the data active = activity score below about -60%
Starred values were filed as active, the others as inactive. A selection follows.

SMILES	aSyn 5UTR act
COc1ccc2oc(C(=O)NC3CCCCC3)c(C)c2c1	-99*
CS(=O)(=O)N(CC(=O)Nc1ccccc1C(=O)NCCc1ccccc1)c1ccc2c(c1)OCCO2	-153*
Cc1ccc(C)c(NC(=O)Nc2ccc3c(c2)OCO3)c1	-73*
CCOC(=O)c1sc(NC(=S)NC(=O)C23CC4CC(CC(C4)C2)C3)cc1C	-104*
O=C1CCCC/C1=C/Nc1ccc2c(c1)OCO2	-139*
O=C(/C=C/c1ccco1)Nc1ccc2nn(-c3ccccc3)nc2c1	-209*
NC(=O)C1CCN(c2ccc3c(c2)S(=O)(=O)c2ccccc2C3=O)CC1	-63*
O=c1[nH]c(/C=C/c2ccc(Br)cc2)nc2ccccc12	-169*
COc1cccc2sc(Nc3nnc(-c4ccccc4Cl)o3)nc12	66
C(=N\Nc1nc2ccccc2[nH]1)/c1ccccc1	-175*
CCn1c(-c2ccc(N(C)C)cc2)nc2ccccc21	-97*
COC(=O)N/N=C\C=C\c1ccc2c(c1)OCO2	-134*
Cc1ccc(O)c(C(=O)CC(=O)c2cccc(F)c2)c1	-85*
Cc1cc(C)n(-c2nnc3c4ccccc4n(C)c3n2)n1	-69*
COC(=O)C(C)N1C(=O)S/C(=C\c2ccc(-c3ccc(C(=O)O)cc3C)o2)C1=O (configuration not stated)	-137*
CC(C)c1ccc(O)c(NC(=S)NC(=O)c2ccc3c(c2)OCO3)c1	-124*
O=c1[nH]c2ccccc2nc1/C=C/c1ccc(O)cc1	-214*
CC(C)c1ccc(C2C3CSCC=C3C(C#N)=C(N)C2(C#N)C#N)cc1 (configuration not stated)	-84*
Cc1nn(-c2ccccc2)c(Cl)c1/C=N/Nc1nnc(C)c(=O)[nH]1	-62*
N#C/C(=C(/O)c1cccs1)c1nc2ccccc2[nH]1	-102*
COC(=O)C1CCCCN1C(=O)c1ccc2oc(Cc3ccccc3)nc2c1 (configuration not stated)	-88*
CCN1CCN(c2ccc(NC(=O)c3ccc4c(c3)OCO4)cc2)CC1	-123*
Cc1nn(C)c(Sc2ccccn2)c1[N+](=O)[O-]	-87*
Fc1ccccc1/C=N/Nc1ncnc2nc[nH]c12	-62*
CCCCCC(C)NC(=S)NC(=O)c1cc(S(=O)(=O)N2CCOCC2)ccc1C (configuration not stated)	66
SMILES	aSyn 5UTR act
CCc1ccc(NC(=O)c2ccccc2Br)cc1	-144*
Cc1ccc(NC(=S)N2CCCC2)cc1	-64*
Cc1ccc(-c2cc(C(=O)N3CCCC3)no2)cc1	53
Cc1csc(NC(=O)c2nc3nc(C)cc(C)n3n2)n1	-90*
O=C(Nc1ccc(F)cc1)c1ccc2ncsc2c1	-176*
COc1ccc(COc2cccc(C=O)c2)cc1	-69*
COCCn1c(C)cc(C(=O)Cn2nc(C(=O)O)c3ccccc3c2=O)c1C	-116*
CN(C)c1ccc(C(=O)c2ccc(N(C)C)c3ccccc23)cc1	89
O=c1cc(-c2cccc(Cl)c2)oc2cccc(O)c12	-124*
CC(=O)Nc1cccc(-c2csc(Nc3ncccn3)n2)c1	-170*
O=C(OCC(=O)c1c[nH]c2ccccc12)C1=COCCO1	-143*
COc1ccc(NC(=O)c2cccc([N+](=O)[O-])c2)cc1	-105*
Cc1c(OCC(=O)OC(C)(C)C)ccc2c3c(c(=O)oc12)CCC3	-62*
O=C1c2ccccc2C(=O)N1CCOc1ccccc1Br	-71*
Nn1c(SCc2c(F)cccc2F)nnc1-c1ccccn1	-159*
Cc1ccc(O)c(NC(=S)NC(=O)c2ccccc2Cl)c1	-120*
CC(O)CNC(=O)C1CCN(Cc2ccc(OCc3ccccc3)cc2)CC1 (configuration not stated)	-126*
CCn1nnnc1SCC(=O)c1ccc2c(c1)OCCO2	-137*
CCCc1c(C(=O)N/N=C/c2ccc(OCc3ccccc3)c(OC)c2)nnn1-c1nonc1N	-148*
CCN(CC)C(=O)CCCOc1ccc(Cl)cc1Cl	-96*
Cc1ccc(C2CCN(C(=S)NC(C)(C)C)C2)cc1 (configuration not stated)	-93*
COC(=O)c1cc(CSc2nc3ccccc3[nH]2)oc1C	-173*
COC(=O)c1c(-c2ccccc2)csc1NC(=O)c1c(-c2ccccc2)noc1C	65
O=C(Nc1ccc(Cl)cc1)ON=C1CCCC1	-75*
O=C1C(C=Nc2ccccc2O)=C(O)c2ccccc21	-186*
SMILES	aSyn 5UTR act
COc1c(Cl)cc(C(=O)NN)cc1Cl	99
S=C(NCCc1ccccc1)Nc1ccc(Cl)cc1	-135*
CCN(CC)S(=O)(=O)c1ccc(C)c(C(=O)Oc2cccc(-c3cnc4ccccc4n3)c2)c1	-178*
COc1ccc(C(=O)NCC2OCCc3ccccc32)c(O)c1 (configuration not stated)	-88*
Oc1cccc2ccc(/C=C/c3cccs3)nc12	-172*
c1ccc(CN2CCC(Nc3nc(-c4cccs4)nc4ccccc34)CC2)cc1	62
O=C(NC1CCCCCC1)c1ccc(OCC2CCCO2)cc1 (configuration not stated)	-97*
CCC1(C)N=C(c2ccc3c(c2)OCO3)CC(c2ccccc2O)N1 (configuration not stated)	-286*
COc1ccc2oc(C(=O)N3CCCc4ccccc43)c(C)c2c1	-91*
Cc1[nH]c2ccccc2c1/C=N/Nc1ccccn1	-100*
S=C(Nc1ccccc1)N1CCCCCCC1	-88*
O=C(Nc1ccc(O)cc1)c1cc2ccccc2c(=O)s1	-114*
COc1ccc(Cl)cc1-c1nc(-c2ccc(Br)o2)no1	-123*
CCOC(=O)c1ccc2[nH]c3ccccc3c2c1	-133*
Cc1nc(SCc2ccc(OCCC(C)C)cc2)n[nH]1	-71*
c1ccc(-c2cn3nc4c(nc3n2)CCCC4)cc1	109
CN=c1scc(-c2ccc(OC)cc2)n1/N=C(\C)c1cccnc1	-156*
CCOc1ccc(C(=O)CSc2nnc(N)s2)cc1	-74*
O=C(Cc1c[nH]c2ccccc12)Nc1nc2ccccc2[nH]1	-101*
Cc1cccc(NC(=O)COc2ccc(Br)cc2)n1	-71*
O=C(Nc1nnc(C2CC2)s1)c1cc(-c2ccccc2)nn1-c1ccccc1	-95*
O=C(Nc1nnc(-c2ccccc2)s1)c1ccc(F)cc1	-89*
CC(SC1=NCCS1)C(=O)Nc1nnc(-c2ccc(Cl)cc2)s1 (configuration not stated)	-63*
CC(=O)CSc1ncnc2c1cnn2-c1ccccc1	-157*
NC(=O)CN1C(=O)C(O)(CC(=O)/C=C\c2ccc3c(c2)OCO3)c2ccccc21 (configuration not stated)	-70*
SMILES	aSyn 5UTR act
N#CCCN/N=C(/Cc1nc2ccccc2[nH]1)c1ccc(Cl)cc1	-67*
Fc1cccc(CSc2nc3ccncc3[nH]2)c1	-80*
O=C(NC(=S)Nc1ncc(Br)cc1Br)c1ccccc1	-153*
COc1cc(/C=C(\C#N)c2nc3c(s2)CCCC3)ccc1O	-158*
C=CCSc1ncc(C(=O)OCC)c(N)n1	-101*
CCC(C)NC(=O)CSc1nc2ccsc2c(=O)n1NC(=O)c1ccccc1 (configuration not stated)	-67*
CC(=O)Nc1ccc(N/C=C/C(=O)c2ccc(Br)cc2)cc1	-95*
c1ccn2cc(CSC3=NCCS3)nc2c1	-118*
CN=Cc1nc(-c2ccccc2)oc1O	-97*
COc1ccc(/C(N)=C/C(=O)C(C)(C)C)cc1	-98*
O=C(CC(Nc1ccccc1)c1ccc(F)cc1)c1ccccc1 (configuration not stated)	-75*
